# Reference: publication PMC5700166
# Biological target: T1, GST-Co-NF-kB (Capsaspora owczarzaki, UniProt F1ARL5 200-546)
# T1 sequence: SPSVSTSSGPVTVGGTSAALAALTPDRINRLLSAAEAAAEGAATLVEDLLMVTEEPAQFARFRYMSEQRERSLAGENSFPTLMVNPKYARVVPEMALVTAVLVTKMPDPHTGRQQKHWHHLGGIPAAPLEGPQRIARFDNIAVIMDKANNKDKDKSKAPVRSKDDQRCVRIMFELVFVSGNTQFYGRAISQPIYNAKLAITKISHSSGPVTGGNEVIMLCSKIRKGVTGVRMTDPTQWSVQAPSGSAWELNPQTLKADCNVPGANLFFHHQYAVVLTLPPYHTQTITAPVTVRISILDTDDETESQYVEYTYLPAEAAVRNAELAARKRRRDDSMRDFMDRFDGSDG
# Assay: protein-binding microarray (PBM); PBM: ~300 nM protein, 6 mM HEPES pH 7.8, 80 mM KCl, 0.5 mM EDTA, 0.5 mM EGTA, 6% glycerol, 35 ng/ul poly-dIdC, 1% milk, 1 h, room temperature; Ap Aiptasia and Nv Nematostella (sea anemones) / Co Capsaspora / Aq Amphimedon (sponge) / Dm Drosophila / Hu human; RHD is the Rel homology domain; high values mean tight binding
# Details: dsDNA, one strand shown
row,Sequence,binding signal [z-score]
1,CCGATTAACATCACTAATTTCCCTGATGTTAATCGGGTCTTGATTCGCTTGACGCTGCTG,4.57
2,CCGATTAACATCATAATTCCCAATGATGTTAATCGGGTCTTGATTCGCTTGACGCTGCTG,2.94
3,CCGATTAACATCAATGGGAAAATTGATGTTAATCGGGTCTTGATTCGCTTGACGCTGCTG,3.46

# Biological target: T2, GST-Dm-Relish (Drosophila melanogaster, UniProt Q94527 99-473)
# T2 sequence: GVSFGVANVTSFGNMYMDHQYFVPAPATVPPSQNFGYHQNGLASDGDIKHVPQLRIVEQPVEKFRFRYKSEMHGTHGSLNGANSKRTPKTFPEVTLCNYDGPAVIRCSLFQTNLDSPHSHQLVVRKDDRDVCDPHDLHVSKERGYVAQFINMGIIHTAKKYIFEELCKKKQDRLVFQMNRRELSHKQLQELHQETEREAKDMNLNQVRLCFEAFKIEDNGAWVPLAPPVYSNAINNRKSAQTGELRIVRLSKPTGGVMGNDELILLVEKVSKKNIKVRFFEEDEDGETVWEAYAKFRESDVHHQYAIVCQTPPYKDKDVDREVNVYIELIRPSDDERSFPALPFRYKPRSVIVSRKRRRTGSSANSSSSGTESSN
# Assay: as above
# Details: dsDNA, one strand shown
row,Sequence,binding signal [z-score]
1,CCGATTAACATCAGGGGTTTAACTGATGTTAATCGGGTCTTGATTCGCTTGACGCTGCTG,3.3
2,CCGATTAACATCAGGGACCGCCCTGATGTTAATCGGGTCTTGATTCGCTTGACGCTGCTG,1.91
3,CCGATTAACATCAGGAACGCCCCTGATGTTAATCGGGTCTTGATTCGCTTGACGCTGCTG,2.09
4,CCGATTAACATCAGGGGGTAACCTGATGTTAATCGGGTCTTGATTCGCTTGACGCTGCTG,3.94
5,CCGATTAACATCAGGAGTACCCCTGATGTTAATCGGGTCTTGATTCGCTTGACGCTGCTG,3.64
6,CCGATTAACATCAGGGAAAATGATGATGTTAATCGGGTCTTGATTCGCTTGACGCTGCTG,1.15
7,CCGATTAACATCAAGCAATTCCCTGATGTTAATCGGGTCTTGATTCGCTTGACGCTGCTG,1.23
8,CCGATTAACATCAGGAAATGCCCTGATGTTAATCGGGTCTTGATTCGCTTGACGCTGCTG,1.68
9,CCGATTAACATCAGGAATAACCCTGATGTTAATCGGGTCTTGATTCGCTTGACGCTGCTG,3.23
10,CCGATTAACATCAATGGGATTCCTGATGTTAATCGGGTCTTGATTCGCTTGACGCTGCTG,7.4
11,CCGATTAACATCACGGTATTTCCTGATGTTAATCGGGTCTTGATTCGCTTGACGCTGCTG,3.77
12,CCGATTAACATCAAATATACCCCTGATGTTAATCGGGTCTTGATTCGCTTGACGCTGCTG,2.64
13,CCGATTAACATCACGGGAAACCCTGATGTTAATCGGGTCTTGATTCGCTTGACGCTGCTG,7.56
14,CCGATTAACATCAGATTTCCCACTGATGTTAATCGGGTCTTGATTCGCTTGACGCTGCTG,2.02
15,CCGATTAACATCAGGTATTTTTATGATGTTAATCGGGTCTTGATTCGCTTGACGCTGCTG,3.8
16,CCGATTAACATCAGGTACTTCCATGATGTTAATCGGGTCTTGATTCGCTTGACGCTGCTG,5.93
17,CCGATTAACATCAGGGATCACCCTGATGTTAATCGGGTCTTGATTCGCTTGACGCTGCTG,6.12
18,CCGATTAACATCACGGACTTCCCTGATGTTAATCGGGTCTTGATTCGCTTGACGCTGCTG,7.44
19,CCGATTAACATCAGGAATTCACCTGATGTTAATCGGGTCTTGATTCGCTTGACGCTGCTG,6.05
20,CCGATTAACATCAGGGGAAGGGATGATGTTAATCGGGTCTTGATTCGCTTGACGCTGCTG,1.68

row,Sequence,binding signal [z-score]
1,CCGATTAACATCAGGGAAGCCCATGATGTTAATCGGGTCTTGATTCGCTTGACGCTGCTG,8.29
2,CCGATTAACATCAGGCGAGTCCCTGATGTTAATCGGGTCTTGATTCGCTTGACGCTGCTG,1.72
3,CCGATTAACATCAAGGAAAACCCTGATGTTAATCGGGTCTTGATTCGCTTGACGCTGCTG,4.56
4,CCGATTAACATCACGGGACTTCCTGATGTTAATCGGGTCTTGATTCGCTTGACGCTGCTG,7.87
5,CCGATTAACATCACGGAAAGCCCTGATGTTAATCGGGTCTTGATTCGCTTGACGCTGCTG,2.9
6,CCGATTAACATCAGGAAAAACCCTGATGTTAATCGGGTCTTGATTCGCTTGACGCTGCTG,6.52
7,CCGATTAACATCAGGACAATCCCTGATGTTAATCGGGTCTTGATTCGCTTGACGCTGCTG,2.5
8,CCGATTAACATCAGGAAGTCCCATGATGTTAATCGGGTCTTGATTCGCTTGACGCTGCTG,6.71
9,CCGATTAACATCAAACCCCCCCCTGATGTTAATCGGGTCTTGATTCGCTTGACGCTGCTG,6.75
10,CCGATTAACATCAACTCCCCCCATGATGTTAATCGGGTCTTGATTCGCTTGACGCTGCTG,4.31
11,CCGATTAACATCAAAAAAAGTCCTGATGTTAATCGGGTCTTGATTCGCTTGACGCTGCTG,5.69
12,CCGATTAACATCAGGGGGTTACATGATGTTAATCGGGTCTTGATTCGCTTGACGCTGCTG,6.42
13,CCGATTAACATCAGGAAAACCCATGATGTTAATCGGGTCTTGATTCGCTTGACGCTGCTG,4.78
14,CCGATTAACATCAGGGGACAACCTGATGTTAATCGGGTCTTGATTCGCTTGACGCTGCTG,3.96
15,CCGATTAACATCAAGAGTTTCCCTGATGTTAATCGGGTCTTGATTCGCTTGACGCTGCTG,2.43
16,CCGATTAACATCACTAATTTCCCTGATGTTAATCGGGTCTTGATTCGCTTGACGCTGCTG,2.5
17,CCGATTAACATCAGAGAAGTCCCTGATGTTAATCGGGTCTTGATTCGCTTGACGCTGCTG,4.44
18,CCGATTAACATCATAATTCCCAATGATGTTAATCGGGTCTTGATTCGCTTGACGCTGCTG,2.22
19,CCGATTAACATCAATGGGAAAATTGATGTTAATCGGGTCTTGATTCGCTTGACGCTGCTG,1.25
